# Results taken from ChEMBL document CHEMBL1961873, “Compounds: GSK PKIS; Assays: Nanosyn kinase panel” (2012).
# What was measured:
# [1] = target: Platelet-derived growth factor receptor beta (Homo sapiens) (UniProt P09619); settings: at 0.1 µM
# [2] = target: Platelet-derived growth factor receptor beta (Homo sapiens) (UniProt P09619); settings: at 1 µM
# [3] = target: Tyrosine-protein kinase FRK (Homo sapiens) (UniProt P42685); settings: at 0.1 µM
# [4] = target: Tyrosine-protein kinase FRK (Homo sapiens) (UniProt P42685); settings: at 1 µM
# [5] = target: Protein-tyrosine kinase 2-beta (Homo sapiens) (UniProt Q14289); settings: at 0.1 µM
# [6] = target: Protein-tyrosine kinase 2-beta (Homo sapiens) (UniProt Q14289); settings: at 1 µM
# [7] = target: Proto-oncogene tyrosine-protein kinase receptor Ret (Homo sapiens) (UniProt P07949); settings: at 0.1 µM
# [8] = target: Proto-oncogene tyrosine-protein kinase receptor Ret (Homo sapiens) (UniProt P07949); settings: at 1 µM
# [9] = system: Proto-oncogene tyrosine-protein kinase receptor Ret (Homo sapiens), P07949 [V804L]; settings: at 0.1 µM
# [10] = system: Proto-oncogene tyrosine-protein kinase receptor Ret (Homo sapiens), P07949 [V804L]; settings: at 1 µM
# [11] = system: Proto-oncogene tyrosine-protein kinase receptor Ret (Homo sapiens), P07949 [Y791F]; settings: at 0.1 µM
# [12] = system: Proto-oncogene tyrosine-protein kinase receptor Ret (Homo sapiens), P07949 [Y791F]; settings: at 1 µM
# [13] = target: Macrophage-stimulating protein receptor (Homo sapiens) (UniProt Q04912); settings: at 0.1 µM
# [14] = target: Macrophage-stimulating protein receptor (Homo sapiens) (UniProt Q04912); settings: at 1 µM
# [15] = target: Proto-oncogene tyrosine-protein kinase ROS (Homo sapiens) (UniProt P08922); settings: at 0.1 µM
# [16] = target: Proto-oncogene tyrosine-protein kinase ROS (Homo sapiens) (UniProt P08922); settings: at 1 µM
# [17] = target: Proto-oncogene tyrosine-protein kinase Src (Homo sapiens) (UniProt P12931); settings: at 0.1 µM
# [18] = target: Proto-oncogene tyrosine-protein kinase Src (Homo sapiens) (UniProt P12931); settings: at 1 µM
# [19] = target: Tyrosine-protein kinase Srms (Homo sapiens) (UniProt Q9H3Y6); settings: at 0.1 µM
# [20] = target: Tyrosine-protein kinase Srms (Homo sapiens) (UniProt Q9H3Y6); settings: at 1 µM
# [21] = target: Tyrosine-protein kinase SYK (Homo sapiens) (UniProt P43405); settings: at 0.1 µM
# [22] = target: Tyrosine-protein kinase SYK (Homo sapiens) (UniProt P43405); settings: at 1 µM
# [23] = target: Tyrosine-protein kinase Tec (Homo sapiens) (UniProt P42680); settings: at 0.1 µM
# [24] = target: Tyrosine-protein kinase Tec (Homo sapiens) (UniProt P42680); settings: at 1 µM
# [25] = target: Angiopoietin-1 receptor (Homo sapiens) (UniProt Q02763); settings: at 0.1 µM
# [26] = target: Angiopoietin-1 receptor (Homo sapiens) (UniProt Q02763); settings: at 1 µM
# [27] = target: Non-receptor tyrosine-protein kinase TNK1 (Homo sapiens) (UniProt Q13470); settings: at 0.1 µM
# [28] = target: Non-receptor tyrosine-protein kinase TNK1 (Homo sapiens) (UniProt Q13470); settings: at 1 µM
# [29] = target: Activated CDC42 kinase 1 (Homo sapiens) (UniProt Q07912); settings: at 0.1 µM
# [30] = target: Activated CDC42 kinase 1 (Homo sapiens) (UniProt Q07912); settings: at 1 µM
# [31] = target: High affinity nerve growth factor receptor (Homo sapiens) (UniProt P04629); settings: at 0.1 µM
# [32] = target: High affinity nerve growth factor receptor (Homo sapiens) (UniProt P04629); settings: at 1 µM
# [33] = target: BDNF/NT-3 growth factors receptor (Homo sapiens) (UniProt Q16620); settings: at 0.1 µM
# [34] = target: BDNF/NT-3 growth factors receptor (Homo sapiens) (UniProt Q16620); settings: at 1 µM
# [35] = target: NT-3 growth factor receptor (Homo sapiens) (UniProt Q16288); settings: at 0.1 µM
# [36] = target: NT-3 growth factor receptor (Homo sapiens) (UniProt Q16288); settings: at 1 µM
# [37] = target: Tyrosine-protein kinase TXK (Homo sapiens) (UniProt P42681); settings: at 0.1 µM
# [38] = target: Tyrosine-protein kinase TXK (Homo sapiens) (UniProt P42681); settings: at 1 µM
# [39] = target: Non-receptor tyrosine-protein kinase TYK2 (Homo sapiens) (UniProt P29597); settings: at 0.1 µM;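 note: each value is a mean of the inhibition readings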
# [40] = target: Dual specificity protein kinase TTK (Homo sapiens) (UniProt P33981); settings: at 1 µM;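 note: reported figures are mean TTK inhibition at 1 µM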
# [41] = target: Aurora kinase A (Homo sapiens) (UniProt O14965); settings: at 0.1 µM
# [42] = target: Aurora kinase A (Homo sapiens) (UniProt O14965); settings: at 1 µM
# [43] = target: Aurora kinase B (Homo sapiens) (UniProt Q96GD4); settings: at 0.1 µM
# [44] = target: Aurora kinase B (Homo sapiens) (UniProt Q96GD4); settings: at 1 µM
# [45] = target: Aurora kinase C (Homo sapiens) (UniProt Q9UQB9); settings: at 0.1 µM
# [46] = target: Aurora kinase C (Homo sapiens) (UniProt Q9UQB9); settings: at 1 µM
# [47] = target: Serine/threonine-protein kinase 10 (Homo sapiens) (UniProt O94804); settings: at 0.1 µM
# [48] = target: Serine/threonine-protein kinase 10 (Homo sapiens) (UniProt O94804); settings: at 1 µM
# [49] = target: Mitogen-activated protein kinase kinase kinase kinase 2 (Homo sapiens) (UniProt Q12851); settings: at 0.1 µM
# [50] = target: Mitogen-activated protein kinase kinase kinase kinase 2 (Homo sapiens) (UniProt Q12851); settings: at 1 µM
# [51] = target: Mitogen-activated protein kinase kinase kinase kinase 4 (Homo sapiens) (UniProt O95819); settings: at 0.1 µM
# [52] = target: Mitogen-activated protein kinase kinase kinase kinase 4 (Homo sapiens) (UniProt O95819); settings: at 1 µM
# [53] = target: Dual specificity mitogen-activated protein kinase kinase 1 (Homo sapiens) (UniProt Q02750); settings: at 0.1 µM
# [54] = target: Dual specificity mitogen-activated protein kinase kinase 1 (Homo sapiens) (UniProt Q02750); settings: at 1 µM
# [55] = target: Misshapen-like kinase 1 (Homo sapiens) (UniProt Q8N4C8); settings: at 0.1 µM
# [56] = target: Misshapen-like kinase 1 (Homo sapiens) (UniProt Q8N4C8); settings: at 1 µM
# Sequence of Non-receptor tyrosine-protein kinase TNK1 (Homo sapiens) (Q13470 whole entry): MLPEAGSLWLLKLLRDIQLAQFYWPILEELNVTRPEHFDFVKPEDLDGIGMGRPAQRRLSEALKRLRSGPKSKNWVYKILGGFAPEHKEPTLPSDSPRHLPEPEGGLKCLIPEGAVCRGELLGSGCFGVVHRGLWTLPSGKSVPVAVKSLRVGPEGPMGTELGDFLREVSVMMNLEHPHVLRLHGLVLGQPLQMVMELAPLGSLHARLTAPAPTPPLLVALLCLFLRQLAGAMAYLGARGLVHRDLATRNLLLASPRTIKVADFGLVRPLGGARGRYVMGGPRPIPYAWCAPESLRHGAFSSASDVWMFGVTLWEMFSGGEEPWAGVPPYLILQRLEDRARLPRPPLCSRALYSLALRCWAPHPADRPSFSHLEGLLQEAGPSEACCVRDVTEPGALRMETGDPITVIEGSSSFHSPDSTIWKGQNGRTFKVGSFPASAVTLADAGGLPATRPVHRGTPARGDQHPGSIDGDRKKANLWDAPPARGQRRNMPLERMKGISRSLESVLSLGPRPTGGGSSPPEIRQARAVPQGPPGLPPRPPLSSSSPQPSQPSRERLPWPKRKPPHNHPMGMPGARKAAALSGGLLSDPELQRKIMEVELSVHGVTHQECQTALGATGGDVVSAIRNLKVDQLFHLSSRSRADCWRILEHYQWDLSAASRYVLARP
# Sequence of Proto-oncogene tyrosine-protein kinase receptor Ret (Homo sapiens) (P07949 whole entry): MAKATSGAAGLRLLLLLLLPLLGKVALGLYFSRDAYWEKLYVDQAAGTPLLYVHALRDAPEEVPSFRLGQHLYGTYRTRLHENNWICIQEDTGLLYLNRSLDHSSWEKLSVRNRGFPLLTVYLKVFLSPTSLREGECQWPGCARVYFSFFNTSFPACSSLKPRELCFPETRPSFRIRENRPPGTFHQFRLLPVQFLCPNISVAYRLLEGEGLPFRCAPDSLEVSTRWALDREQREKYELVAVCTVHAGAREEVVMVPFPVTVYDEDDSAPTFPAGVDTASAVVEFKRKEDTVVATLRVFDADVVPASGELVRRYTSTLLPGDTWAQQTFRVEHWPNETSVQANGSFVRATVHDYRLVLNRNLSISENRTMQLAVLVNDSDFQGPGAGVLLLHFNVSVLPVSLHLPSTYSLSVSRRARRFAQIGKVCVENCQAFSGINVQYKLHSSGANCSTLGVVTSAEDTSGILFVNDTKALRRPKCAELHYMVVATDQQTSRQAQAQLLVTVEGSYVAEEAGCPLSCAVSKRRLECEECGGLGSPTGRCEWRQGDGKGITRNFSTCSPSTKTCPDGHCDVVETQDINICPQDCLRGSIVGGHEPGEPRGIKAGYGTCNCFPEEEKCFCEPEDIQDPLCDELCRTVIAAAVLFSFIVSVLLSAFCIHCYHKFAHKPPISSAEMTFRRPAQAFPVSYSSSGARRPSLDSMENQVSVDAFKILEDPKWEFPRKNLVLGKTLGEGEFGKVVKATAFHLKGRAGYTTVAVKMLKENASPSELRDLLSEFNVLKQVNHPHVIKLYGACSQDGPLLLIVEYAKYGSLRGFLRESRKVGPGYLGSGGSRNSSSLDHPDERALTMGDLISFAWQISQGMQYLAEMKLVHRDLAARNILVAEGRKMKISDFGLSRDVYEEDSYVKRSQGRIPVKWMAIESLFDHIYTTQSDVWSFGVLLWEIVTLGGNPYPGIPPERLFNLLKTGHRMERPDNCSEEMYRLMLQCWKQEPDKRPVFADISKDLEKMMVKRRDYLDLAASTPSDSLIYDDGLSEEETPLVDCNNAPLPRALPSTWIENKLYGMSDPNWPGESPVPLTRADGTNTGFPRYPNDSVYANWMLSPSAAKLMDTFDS
# Sequence of Misshapen-like kinase 1 (Homo sapiens) (Q8N4C8 whole entry, looked up): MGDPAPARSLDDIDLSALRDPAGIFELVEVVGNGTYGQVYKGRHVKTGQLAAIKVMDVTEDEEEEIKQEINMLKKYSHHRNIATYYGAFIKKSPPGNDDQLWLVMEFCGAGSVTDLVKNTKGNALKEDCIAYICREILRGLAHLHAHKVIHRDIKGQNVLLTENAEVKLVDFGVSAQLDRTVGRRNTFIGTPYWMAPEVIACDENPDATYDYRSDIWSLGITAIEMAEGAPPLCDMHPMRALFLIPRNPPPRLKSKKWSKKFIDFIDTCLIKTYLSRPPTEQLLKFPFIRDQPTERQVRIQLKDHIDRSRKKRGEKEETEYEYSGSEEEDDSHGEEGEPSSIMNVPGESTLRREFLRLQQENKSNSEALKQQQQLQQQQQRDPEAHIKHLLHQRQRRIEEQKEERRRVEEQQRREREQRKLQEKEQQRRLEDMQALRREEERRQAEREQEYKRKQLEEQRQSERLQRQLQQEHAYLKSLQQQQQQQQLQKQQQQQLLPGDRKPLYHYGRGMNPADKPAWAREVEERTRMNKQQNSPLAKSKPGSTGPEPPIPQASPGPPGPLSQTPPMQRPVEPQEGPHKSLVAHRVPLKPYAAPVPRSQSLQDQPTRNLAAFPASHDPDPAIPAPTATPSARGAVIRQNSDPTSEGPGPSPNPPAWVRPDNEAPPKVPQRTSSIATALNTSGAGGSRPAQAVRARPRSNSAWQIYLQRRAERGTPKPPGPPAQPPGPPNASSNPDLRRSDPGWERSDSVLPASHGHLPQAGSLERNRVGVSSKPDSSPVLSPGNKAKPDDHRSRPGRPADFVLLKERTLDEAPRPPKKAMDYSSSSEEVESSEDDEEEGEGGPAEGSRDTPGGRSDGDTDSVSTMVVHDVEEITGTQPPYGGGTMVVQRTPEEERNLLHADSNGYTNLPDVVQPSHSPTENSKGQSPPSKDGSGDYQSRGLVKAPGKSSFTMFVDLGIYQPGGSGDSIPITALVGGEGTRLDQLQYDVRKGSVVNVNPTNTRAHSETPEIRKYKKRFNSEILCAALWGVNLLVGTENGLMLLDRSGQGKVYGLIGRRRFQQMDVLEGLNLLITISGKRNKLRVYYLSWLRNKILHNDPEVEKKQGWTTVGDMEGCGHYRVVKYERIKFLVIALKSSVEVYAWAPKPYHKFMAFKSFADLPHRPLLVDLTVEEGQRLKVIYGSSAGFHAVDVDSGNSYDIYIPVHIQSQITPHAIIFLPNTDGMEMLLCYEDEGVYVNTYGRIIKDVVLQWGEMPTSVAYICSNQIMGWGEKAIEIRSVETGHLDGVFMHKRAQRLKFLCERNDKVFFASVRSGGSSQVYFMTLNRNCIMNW
# Sequence of BDNF/NT-3 growth factors receptor (Homo sapiens) (Q16620 32-822 limits assumed): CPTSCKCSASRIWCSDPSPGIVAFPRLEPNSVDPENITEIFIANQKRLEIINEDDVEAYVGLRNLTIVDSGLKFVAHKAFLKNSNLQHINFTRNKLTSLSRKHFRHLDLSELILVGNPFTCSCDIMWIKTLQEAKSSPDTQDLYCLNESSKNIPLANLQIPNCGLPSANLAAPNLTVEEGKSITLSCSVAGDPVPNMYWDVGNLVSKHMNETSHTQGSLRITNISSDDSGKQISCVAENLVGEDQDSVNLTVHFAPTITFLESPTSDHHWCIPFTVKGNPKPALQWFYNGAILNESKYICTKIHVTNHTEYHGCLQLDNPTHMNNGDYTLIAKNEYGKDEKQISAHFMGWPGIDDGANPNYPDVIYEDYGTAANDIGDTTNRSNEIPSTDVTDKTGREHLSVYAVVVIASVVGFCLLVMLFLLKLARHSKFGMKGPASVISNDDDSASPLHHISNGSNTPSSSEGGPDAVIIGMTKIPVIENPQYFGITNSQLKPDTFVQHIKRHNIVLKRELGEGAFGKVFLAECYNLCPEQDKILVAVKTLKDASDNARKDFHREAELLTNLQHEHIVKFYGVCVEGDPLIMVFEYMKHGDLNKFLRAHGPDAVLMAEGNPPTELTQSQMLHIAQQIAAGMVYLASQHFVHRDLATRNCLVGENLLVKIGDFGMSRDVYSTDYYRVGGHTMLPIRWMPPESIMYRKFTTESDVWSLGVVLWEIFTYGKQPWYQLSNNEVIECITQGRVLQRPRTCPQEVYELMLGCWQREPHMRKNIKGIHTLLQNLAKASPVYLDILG
# Sequence of Protein-tyrosine kinase 2-beta (Homo sapiens) (Q14289 whole entry, looked up): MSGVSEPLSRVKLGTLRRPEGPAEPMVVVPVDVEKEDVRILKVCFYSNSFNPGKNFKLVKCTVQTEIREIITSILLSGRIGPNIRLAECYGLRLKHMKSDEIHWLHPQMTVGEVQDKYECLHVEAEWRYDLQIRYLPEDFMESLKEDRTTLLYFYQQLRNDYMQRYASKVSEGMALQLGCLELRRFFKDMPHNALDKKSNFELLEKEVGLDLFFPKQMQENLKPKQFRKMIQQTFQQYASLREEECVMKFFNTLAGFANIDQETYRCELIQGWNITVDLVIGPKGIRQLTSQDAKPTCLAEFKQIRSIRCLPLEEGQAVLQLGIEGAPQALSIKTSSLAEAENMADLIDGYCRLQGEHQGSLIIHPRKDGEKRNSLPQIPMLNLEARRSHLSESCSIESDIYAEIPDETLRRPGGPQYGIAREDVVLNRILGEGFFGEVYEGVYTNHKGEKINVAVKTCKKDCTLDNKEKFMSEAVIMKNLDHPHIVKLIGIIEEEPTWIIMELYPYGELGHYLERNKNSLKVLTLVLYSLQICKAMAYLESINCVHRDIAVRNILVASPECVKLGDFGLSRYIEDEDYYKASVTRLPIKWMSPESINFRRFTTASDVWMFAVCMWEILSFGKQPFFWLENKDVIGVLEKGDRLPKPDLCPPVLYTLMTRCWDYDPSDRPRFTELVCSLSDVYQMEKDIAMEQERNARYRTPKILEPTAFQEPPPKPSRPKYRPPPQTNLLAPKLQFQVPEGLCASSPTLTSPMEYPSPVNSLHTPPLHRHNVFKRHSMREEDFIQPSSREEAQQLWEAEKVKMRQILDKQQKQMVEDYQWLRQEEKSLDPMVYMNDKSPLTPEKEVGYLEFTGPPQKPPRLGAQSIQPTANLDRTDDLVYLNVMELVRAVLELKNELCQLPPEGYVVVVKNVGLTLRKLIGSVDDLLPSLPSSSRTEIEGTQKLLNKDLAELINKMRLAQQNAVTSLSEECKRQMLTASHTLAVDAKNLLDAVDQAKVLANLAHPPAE
# Sequence of Proto-oncogene tyrosine-protein kinase receptor Ret (Homo sapiens), P07949 [V804L] (P07949 whole entry V804L): as the sequence (P07949 whole entry) above, with V804L counted along it
# Sequence of Proto-oncogene tyrosine-protein kinase receptor Ret (Homo sapiens), P07949 [Y791F] (P07949 whole entry Y791F): as the sequence (P07949 whole entry) above, with Y791F counted along it
smiles,measurement,setting,value
CNC(=O)Oc1cc(C)c(/C=C/c2cncc(C(=O)NC)c2)c(C)c1,inhibition,[1],8.91%
same,inhibition,[2],49.7%
same,inhibition,[3],2.61%
same,inhibition,[4],13.1%
same,inhibition,[5],10.7%
same,inhibition,[6],6.54%
same,inhibition,[7],-1.48%
same,inhibition,[8],2.54%
same,inhibition,[9],2.06%
same,inhibition,[10],3.32%
same,inhibition,[11],2.2%
same,inhibition,[12],2.71%
same,inhibition,[13],-0.85%
same,inhibition,[14],4.22%
same,inhibition,[15],9.53%
same,inhibition,[16],13.7%
same,inhibition,[17],5.94%
same,inhibition,[18],49.2%
same,inhibition,[19],4.13%
same,inhibition,[20],19.3%
same,inhibition,[21],-1.41%
same,inhibition,[22],-0.86%
same,inhibition,[23],8.66%
same,inhibition,[24],39.1%
same,inhibition,[25],-0.08%
same,inhibition,[26],3.57%
same,inhibition,[27],1.27%
same,inhibition,[28],14.6%
same,inhibition,[29],0.99%
same,inhibition,[30],6.77%
same,inhibition,[31],1.04%
same,inhibition,[32],-0.56%
same,inhibition,[33],1.03%
same,inhibition,[34],0.99%
same,inhibition,[35],-0.56%
same,inhibition,[36],2.73%
same,inhibition,[37],13.4%
same,inhibition,[38],34.7%
same,inhibition,[39],-4.14%
same,inhibition,[40],8.09%
same,inhibition,[41],2.77%
same,inhibition,[42],4.58%
same,inhibition,[43],0.2%
same,inhibition,[44],1.25%
same,inhibition,[45],0.65%
same,inhibition,[46],9.48%
same,inhibition,[47],5.93%
same,inhibition,[48],16.9%
same,inhibition,[49],0.92%
same,inhibition,[50],5.49%
same,inhibition,[51],3.12%
same,inhibition,[52],8.96%
same,inhibition,[53],2.97%
same,inhibition,[54],4.15%
same,inhibition,[55],3.2%
same,inhibition,[56],7.01%
